{
  "source": "ChEMBL document CHEMBL3433997",
  "about": "“St. Jude Leishmania screening dataset” (2016)",
  "format_in_all_cases": "functional",
  "key": {"[1]": {"target": "Solute carrier family 2, facilitated glucose transporter member 1 (Homo sapiens) (UniProt P11166)", "sequence (P11166 whole entry)": "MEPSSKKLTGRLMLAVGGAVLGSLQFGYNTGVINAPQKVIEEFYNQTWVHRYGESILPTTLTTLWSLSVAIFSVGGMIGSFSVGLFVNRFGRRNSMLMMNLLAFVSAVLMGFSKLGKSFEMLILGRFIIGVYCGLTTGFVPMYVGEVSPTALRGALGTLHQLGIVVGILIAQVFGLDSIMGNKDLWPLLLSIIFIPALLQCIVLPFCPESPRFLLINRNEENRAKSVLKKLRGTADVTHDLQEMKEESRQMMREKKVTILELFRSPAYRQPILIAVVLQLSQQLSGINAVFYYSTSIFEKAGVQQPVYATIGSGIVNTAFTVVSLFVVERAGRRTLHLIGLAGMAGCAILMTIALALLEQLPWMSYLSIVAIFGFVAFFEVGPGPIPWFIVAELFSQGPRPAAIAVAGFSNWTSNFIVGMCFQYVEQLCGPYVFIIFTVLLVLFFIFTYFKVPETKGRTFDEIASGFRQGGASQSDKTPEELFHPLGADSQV", "test": "ST_JUDE_LEISH: Cytotoxicity at 2uM final concentration against transgenic Leishmania Mexicana promastigotes LmGLUT1 that are glucose transport deficient and complemented with the human glucose transporter GLUT1. Activity is measured by DNA content using SYBR green in vitro"}, "[2]": {"target": "Hexose transporter 1 (Plasmodium falciparum) (UniProt O97467)", "test": "ST_JUDE_LEISH: Cytotoxicity at 2uM final concentration against transgenic Leishmania Mexicana promastigotes LmPfHT that are glucose transport deficient and complemented with the Plasmodium falciparum hexose transporter. Activity is measured by DNA content using SYBR green in vitro"}, "[3]": {"target": "Glucose transporter (Leishmania mexicana) (UniProt O61059)", "test": "ST_JUDE_LEISH: Cytotoxicity at 2uM final concentration against transgenic Leishmania Mexicana promastigotes LmGT2 that are glucose transport deficient and complemented with the L. Mexicana glucose transporter 2. Activity is measured by DNA content using SYBR green in vitro"}},
  "data": [
    {"smiles": "Cc1c(C(=O)C2CC2CN2CCC(N3CCCCC3)CC2)sc2ccccc12", "note": "(centres undefined)", "values": [
      {"measurement": "inhibition", "setting": "[1]", "value": 2.43, "unit": "%"},
      {"measurement": "inhibition", "setting": "[2]", "value": -0.31, "unit": "%"},
      {"measurement": "inhibition", "setting": "[3]", "value": 2.09, "unit": "%"}
    ]},
    {"smiles": "CC1=C(C(=O)Nc2cc3cn[nH]c3cc2F)C(c2cccc(NS(C)(=O)=O)c2)CC(=O)N1", "note": "(centres undefined)", "values": [
      {"measurement": "inhibition", "setting": "[1]", "value": 2.54, "unit": "%"},
      {"measurement": "inhibition", "setting": "[2]", "value": 1.97, "unit": "%"},
      {"measurement": "inhibition", "setting": "[3]", "value": 2.34, "unit": "%"}
    ]},
    {"smiles": "CN(C)CCOc1ccc(NC(=O)Nc2ccnc3c(Br)cccc23)cc1Cl", "values": [
      {"measurement": "inhibition", "setting": "[1]", "value": 0.71, "unit": "%"},
      {"measurement": "inhibition", "setting": "[2]", "value": 0.76, "unit": "%"},
      {"measurement": "inhibition", "setting": "[3]", "value": -0.85, "unit": "%"}
    ]},
    {"smiles": "CC(NC(=O)c1ccc(O)c(-c2ccc(Cl)c(Cl)c2)c1)C(=O)NC1CCCCC1", "note": "(centres undefined)", "values": [
      {"measurement": "inhibition", "setting": "[1]", "value": 5.53, "unit": "%"},
      {"measurement": "inhibition", "setting": "[2]", "value": 4.55, "unit": "%"},
      {"measurement": "inhibition", "setting": "[3]", "value": 5.71, "unit": "%"}
    ]},
    {"smiles": "O=C(Nc1ccc(OC2CCN(Cc3ccccc3)CC2)c(Cl)c1)c1ccco1", "values": [
      {"measurement": "inhibition", "setting": "[1]", "value": 8.6, "unit": "%"},
      {"measurement": "inhibition", "setting": "[2]", "value": 10.1, "unit": "%"},
      {"measurement": "inhibition", "setting": "[3]", "value": 8.63, "unit": "%"}
    ]},
    {"smiles": "N=C(N)Nc1nc(CCCCCCCCc2csc(NC(=N)N)n2)cs1", "values": [
      {"measurement": "inhibition", "setting": "[1]", "value": -1.03, "unit": "%"},
      {"measurement": "inhibition", "setting": "[2]", "value": -0.76, "unit": "%"},
      {"measurement": "inhibition", "setting": "[3]", "value": 1.03, "unit": "%"}
    ]},
    {"smiles": "c1ccc(N2CCN(c3cc(-c4cccnc4)nc(-c4ccncc4)n3)CC2)nc1", "values": [
      {"measurement": "inhibition", "setting": "[1]", "value": 2.7, "unit": "%"},
      {"measurement": "inhibition", "setting": "[2]", "value": 1.5, "unit": "%"},
      {"measurement": "inhibition", "setting": "[3]", "value": 0.92, "unit": "%"}
    ]},
    {"smiles": "CS(=O)(=O)c1ccc(CNCc2ccc(-c3cccc(-c4nc5ccccc5[nH]4)c3)cc2)cc1", "values": [
      {"measurement": "inhibition", "setting": "[1]", "value": 17.3, "unit": "%"},
      {"measurement": "inhibition", "setting": "[2]", "value": 15.6, "unit": "%"},
      {"measurement": "inhibition", "setting": "[3]", "value": 14, "unit": "%"}
    ]},
    {"smiles": "Cc1cc(N2CCCCC2)nc2ccc(NC(=O)c3cc(=O)c4ccccc4o3)cc12", "values": [
      {"measurement": "inhibition", "setting": "[1]", "value": 5.94, "unit": "%"},
      {"measurement": "inhibition", "setting": "[2]", "value": 7.2, "unit": "%"},
      {"measurement": "inhibition", "setting": "[3]", "value": 0.66, "unit": "%"}
    ]},
    {"smiles": "COC(=O)c1ccc2c(-c3nc4ccc(OC)cc4[nH]3)c[nH]c2c1", "values": [
      {"measurement": "inhibition", "setting": "[1]", "value": 11.5, "unit": "%"},
      {"measurement": "inhibition", "setting": "[2]", "value": 10.3, "unit": "%"},
      {"measurement": "inhibition", "setting": "[3]", "value": 8.93, "unit": "%"}
    ]},
    {"smiles": "COc1ccc2c(N/N=C/c3ccccc3[N+](=O)[O-])ccnc2c1", "values": [
      {"measurement": "inhibition", "setting": "[1]", "value": 4.94, "unit": "%"},
      {"measurement": "inhibition", "setting": "[2]", "value": -0.53, "unit": "%"},
      {"measurement": "inhibition", "setting": "[3]", "value": 3.75, "unit": "%"}
    ]},
    {"smiles": "O=C(Nc1cccc(CN2CCCN(Cc3cccc(O)c3)CC2)c1)c1ccc(Cl)c(Cl)c1", "values": [
      {"measurement": "inhibition", "setting": "[1]", "value": 13.9, "unit": "%"},
      {"measurement": "inhibition", "setting": "[2]", "value": 12.1, "unit": "%"},
      {"measurement": "inhibition", "setting": "[3]", "value": 13.8, "unit": "%"}
    ]},
    {"smiles": "CN(C)Cc1ccc(-c2cc3c(Nc4ccc(OCc5cccc(F)c5)c(Cl)c4)ncnc3s2)[nH]1", "values": [
      {"measurement": "inhibition", "setting": "[1]", "value": 2.15, "unit": "%"},
      {"measurement": "inhibition", "setting": "[2]", "value": 2.19, "unit": "%"},
      {"measurement": "inhibition", "setting": "[3]", "value": 2.33, "unit": "%"}
    ]}
  ]
}
